Shown are actives, neighbours in structure and some others; about 1.8% of the full set was active somewhere.
PTHR1 ag: agonists of human PTHR1 parathyroid hormone receptor. HEK293 GP2 PTHR1 cells, GloSensor cAMP luminescence, 1 h. Q03431. actives 0.075% (n = 410,000). AID 743266. Potency, µM (top dose mostly 115 µM), for the others: at the highest dose activation, usual class: activators; note: potency is the fitted concentration of half-maximal effect; nearly all actives have a fitted effect of over 55% in size
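HEK-293-derived GP2 cells expressing PTHR1 and a GloSensor cAMP reporter, 3,000/well, plated overnight, given luciferin plus IBMX (each 0.5 mM as added) for 1 h at 37 °C, then compound for 1 h at 37 °C. Luminescence was read after 15 min at room temperature.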
TSHR antag: human thyrotropin receptor antagonism; actives 0.2% (n = 330,000); TSHR-expressing cells, TSH-stimulated cAMP HTRF, 2 h; hits give low values; AID 504810; activity change, negative = inhibition, % at 11.5 µM; P16473;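 active = activity change below a set negative limit, meaning inhibition stronger than a set level, cut at about -70% in these data; inconclusive = activity change between two set negative limits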; note: % is set by controls: 0 for no effect and ±100 for the full control effect
Target sequence (P16473 whole entry, looked up): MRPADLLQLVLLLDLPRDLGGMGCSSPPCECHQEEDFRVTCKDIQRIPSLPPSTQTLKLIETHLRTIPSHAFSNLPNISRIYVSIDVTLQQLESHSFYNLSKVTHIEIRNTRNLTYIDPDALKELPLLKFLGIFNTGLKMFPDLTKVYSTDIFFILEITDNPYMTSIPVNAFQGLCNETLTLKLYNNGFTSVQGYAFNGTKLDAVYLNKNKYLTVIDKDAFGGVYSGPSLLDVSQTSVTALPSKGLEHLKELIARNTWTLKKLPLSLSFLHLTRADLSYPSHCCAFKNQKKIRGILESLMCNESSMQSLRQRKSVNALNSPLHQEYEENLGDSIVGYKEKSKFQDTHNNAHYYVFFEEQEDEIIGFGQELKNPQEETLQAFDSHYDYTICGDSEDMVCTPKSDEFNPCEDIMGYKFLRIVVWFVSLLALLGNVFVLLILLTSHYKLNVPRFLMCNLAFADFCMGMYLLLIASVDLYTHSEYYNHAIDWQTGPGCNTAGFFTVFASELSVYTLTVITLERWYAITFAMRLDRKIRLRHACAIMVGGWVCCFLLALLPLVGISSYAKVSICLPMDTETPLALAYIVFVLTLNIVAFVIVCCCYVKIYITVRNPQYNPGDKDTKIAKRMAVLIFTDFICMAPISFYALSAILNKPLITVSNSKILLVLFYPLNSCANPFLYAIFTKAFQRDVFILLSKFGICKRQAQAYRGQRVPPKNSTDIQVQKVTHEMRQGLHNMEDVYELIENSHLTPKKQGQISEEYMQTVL
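TSHR-expressing cells, 200/well, pre-treated with compound, then stimulated with EC80 TSH (4nM final) for 2 hours at 37 deg C. cAMP measured by competitive HTRF: anti-cAMP cryptate antibody in lysis buffer plus cAMP-d2, read after 30 minutes at room temperature.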
GLP-1R agonist: activates the human GLP-1 receptor; P43220; HEK293 GLP-1R CRE-luciferase, luminescence, 4-6 h; cells express a hypersensitive GLP-1R form; Potency, µM (top dose mostly 45.6 µM), for the others: at the highest dose activation, usual class: activators; actives 0.007% (n = 380,000); AID 624172; note: potency is the fitted concentration of half-maximal effect; % of control where 0% means no effect
GLP-1R inv ag: inverse agonists of human GLP-1 receptor. actives 1.6% (n = 410,000). HEK293 GLP-1R CRE-luciferase, luminescence, 24 h; GLP-1R form is constitutively active. Potency, µM (highest dose often 38.3 µM), for the others: top-dose activity change, negative = inhibition, most hits filed as inhibitors. P43220; note: potency is the fitted concentration of half-maximal effect; % is set by controls: 0 for no effect and ±100 for the full control effect; nearly all actives have a fitted effect of over 55% in size
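Constitutively active GLP-1R drives a cAMP-responsive luciferase in stably transfected HEK293 cells; test compounds are added after overnight (12 h) attachment and left 24 hr, and signal loss in luminescence marks inhibition.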
HEK293 tox: cytotoxic in the GLP-1 receptor inverse agonist counter-screen. actives 0.13% (n = 410,000). HEK293 cAMP-luciferase reporter cells, luminescence, 24 h. Potency, µM (titrated, usually from 38.3 µM), without a hit: top-dose activity change, negative = inhibition, most hits filed as inhibitors;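 note: loss of luciferase light is scored as toxicity; potency is the fitted concentration of half-maximal effect; % is set by controls: 0 for no effect and ±100 for the full control effect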
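Step one: seed cells (200 cells/uL, DMEM with 10% Nu serum, 1% pen-strep). Step two: 12-hour incubation at 37 deg C. Step three: pin 23 nL compound, incubate 24 hr. Step four: add luciferase reagent, read luminescence 12 min later.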
* marks the source's active call; other numbers are inactive results; i = inactive; ? = inconclusive; · = no result given; [ ] = another dose, or the depositor's remark. Unless noted, calls come from the whole dose curve; as a rule, active = well fitted curve in the direction sought with a large enough effect; inconclusive = small, poorly fitted or top-dose-only effect, or another doubt; inactive = no such curve, though single readings can be large; an effect the other way counts as inactive or inconclusive.

SMILES	PTHR1 ag	TSHR antag	GLP-1R agonist	GLP-1R inv ag	HEK293 tox
COc1cccc(N2CCN(C(=O)c3c4c(nc5ccccc35)C(=O)N(C3CCCCC3)C4)CC2)c1	-12.8%	·	·	?	-13.7%
CCOC(=O)c1c(C)nc2ccc(Cl)cc2c1-c1ccccc1	i	-2.0	?	10µM*	-6.5%
O=C(CCC(=O)N1CCN(c2ccc(F)cc2)CC1)c1ccc(Cl)cc1	-21.8%	-15.7	1.0%	?	-2.4%
CCC1C(=NO)C(CC)C(c2ccccc2)NC1c1ccccc1 (centres undefined)	-30.7%	-32.9	-0.2%	3.55µM*	?
Cc1ccc(C)c(CN2C(=O)c3ccccc3S(=O)c3ccc(C(=O)NCCCN4CCCC4)cc32)c1 (centres undefined)	i	-7.6	7.8%	?	-17.9%
OC(CNCCc1ccc(Cl)cc1)COc1cc(Cl)ccc1Cl (centres undefined)	-24.3%	3.2	2.9%	10µM*	?
CCOC(=O)c1cccc(NS(=O)(=O)c2cc(-c3cnc(C4CC4)o3)ccc2C)c1	-39.6%	·	·	?	-6.7%
COC(=O)c1ccc(N2C(=O)CC(SCC(=O)Nc3ccc(OC)cc3)C2=O)cc1 (centres undefined)	i	0.0	-0.3%	11.4%	0.3%
O=[N+]([O-])c1cccnc1N1CCC(c2cc(-c3ccc(Cl)cc3Cl)n[nH]2)CC1	i	-20.1	-0.7%	5.01µM*	-22.4%
CCN(CC)CCNC(=O)c1cc2cc(Br)ccc2s1	-1.4%	5.9	-2.6%	3.16µM*	30.5%
CCOC(=O)C1(Cc2cccc(Cl)c2)CCCN(C(=O)c2occc2C)C1 (centres undefined)	-23.1%	7.4	3.4%	11.2µM*	5.4%
COc1ccc(-c2nnc(NC(=O)c3ccc(F)cc3)o2)cc1	-23.8%	-6.8	-2.2%	-5.3%	1.6%
CCOC(=O)c1cn2nc(N3CCCC3)ccc2n1	-23.2%	5.7	-29.7%	5.62µM*	15.2%
Cc1cccn2c(=O)c(C(=O)N3CCN(c4ccccc4F)CC3)cnc12	i	·	·	-4.4%	-8.2%
O=C(Nc1cccc(-c2nc3ncccc3o2)c1)c1ccc(-c2cccc(Cl)c2Cl)o1	-30.5%	·	·	4.1%	-9.8%
O=C(NC(c1ccc(F)cc1)c1ccc2ccccc2n1)C1CCN(CCOc2ccc(F)cc2)CC1 (centres undefined)	-20.3%	·	-1.7%	?	?
O=Cc1cc2ccccc2nc1SCc1ccc(Cl)cc1	-6.1%	-12.6	3.7%	0.0%	?
Cc1c(C(=O)N(C)C)sc2c1c(=O)n(-c1ccc(F)cc1)c(=O)n2Cc1ccccc1C#N	-14.1%	·	·	9.8%	-2.9%
C=CCC[C@@H](Cc1ccc(F)cc1)C(=O)OC[C@@H](NC(=O)[C@@H](CC=C)CC(=O)N[C@@H](CO)Cc1ccccc1)C(C)(C)C	-22.6%	-21.8	-1.8%	10µM*	-22.2%
Clc1ccc(CN2C3=NCCCN3c3ccccc32)c(Cl)c1	-10.3%	3.9	3.4%	8.91µM*	-29.1%
O=C(Nc1nc(-c2ccc(Br)cc2)cs1)c1cccnc1	-19.5%	-11.9	4.3%	23.1%	-2.4%
N=C1N(c2ccccc2)C(=S)C(=Nc2ccccc2)N1c1ccccc1	-11.5%	·	10.9%	12.6µM*	-0.6%
Cc1ccc(CNC(=O)C(C)n2nc(C)c3sc4ccccc4c3c2=O)cc1 (centres undefined)	44.7µM*	·	·	-9.8%	-7.8%
Cc1ccc(SCCNC(=S)Nc2cc(C)cc(C)c2)cc1	-36.3%	-20.8	0.9%	7.94µM*	?
Cc1cccn2c(=O)cc(COc3ccc(NC(=O)COc4ccc(F)cc4)cc3)nc12	-1.0%	·	·	1.9%	2.6%
SMILES	PTHR1 ag	TSHR antag	GLP-1R agonist	GLP-1R inv ag	HEK293 tox
CCOC(=O)COc1ccc2c(C)c(CCN(CC)CC)c(=O)oc2c1	·	·	-4.4%	·	·
OCC(O)COc1ccc(Cl)cc1 (centres undefined)	·	·	-2.5%	·	·
Cc1ccc(S(=O)(=O)N2CCCCC2C(=O)Nc2ccc(N(C)C)cc2)cc1 (centres undefined)	-27.8%	-9.5	11.4%	7.08µM*	-13.1%
O=C(Nc1ccc(Cl)cc1)N1CCCN(c2ccc(C(F)(F)F)cc2[N+](=O)[O-])CC1	-24.4%	-0.9	1.3%	2.82µM*	?
CCOC(=O)c1ccc(NC(=O)c2c(NCc3cc(OC)c(OC)cc3OC)sc3c2CCCC3)cc1	i	·	·	-22.1%	-13.9%
COc1ccc(NC(=O)CCNS(=O)(=O)c2ccc3c(c2)CC(C)N3C(C)=O)cc1 (centres undefined)	i	-91.9*	3.0%	3.5%	-1.6%
Cc1ccc2c(CC(=O)Nc3ccc(S(=O)(=O)N4CCCCC4C)cc3)coc2c1 (centres undefined)	i	·	·	11.2µM*	-6.3%
O=C(COCc1cc(-c2ccc3c(c2)OCO3)on1)Nc1cc(C(F)(F)F)ccc1Cl	i	·	·	-7.1%	-6.7%
CCN1CCN(CCC(=O)Nc2cc(C)ccc2C)CC1	-36.9%	3.2	3.1%	1.9%	-4.9%
Cc1cccc(NC(=O)c2cc(S(=O)(=O)N3CCc4ccccc43)ccc2F)c1C	-2.2%	·	·	?	0.1%
Cc1onc(-c2c(Cl)cccc2Cl)c1C(=O)Nc1ccc(Cl)cn1	i	6.2	9.9%	1.78µM*	13.4%
COc1ccc(-c2cn3nc(N4CCCC(C(=O)NCc5ccccc5C)C4)sc3n2)cc1 (centres undefined)	-22.8%	·	·	-9.9%	-11.2%
CCOc1cccc(-c2cc(C(=O)N3N=C(C)CC3(O)C(F)F)c3ccccc3n2)c1 (centres undefined)	i	16.6	11.4%	11.2µM*	5.9%
CN1CCN(CCCNC(=O)c2ccc3c(c2)N(Cc2ccc(F)cc2)CCS3)CC1	i	40.1	14.1%	5.62µM*	-26.6%
O=C(O)CCC(=O)Nc1ccc(C(=O)OC2CCCCC2)cc1	i	-14.4	1.4%	-5.3%	-0.3%
COc1ccccc1CNC(=O)c1cccc(-c2ccc(C)c3ccccc23)n1	·	2.3	·	·	·
Cc1cc(-c2nnc(SCC(=O)Nc3ccccc3C(F)(F)F)o2)c(C)n1-c1ccccc1	-4.1%	-15.6	-21.7%	0.891µM*	-5.2%
O=C(C(c1ccccc1)c1ccccc1)N1CCCc2ccccc21	i	28.4	1.4%	5.01µM*	-8.0%
CCCN1CCN(CCCNC(=O)c2cc3c(s2)-c2ccccc2OC3)CC1	-15.7%	-72.4*	1.2%	?	?
O=C(OCc1ccccc1)c1cccnc1	·	·	-0.2%	·	·
Cc1cc(OCC(=O)NCCCN(C)C)cc(C)c1Br	-11.8%[57.5 µM]	·	0.5%	2.82µM*	13.6%
O=C(C1=C[C@@H](c2ccc(C(F)(F)F)cc2)C[C@@H](OCc2ccc(CO)cc2)O1)N1CCN(Cc2ccc3c(c2)OCO3)CC1	-28.9%	10.8	-2.4%	-15.5%	-1.9%
CC(C)(C)OC(=O)N(CCc1ccccc1)Cc1ccc(OCc2cccc(NC(=O)C3CCCC3)c2)cc1	i	·	4.4%	?	-10.1%
CCc1ccc(C2c3c(-c4cc(C)ccc4O)n[nH]c3C(=O)N2CCO)cc1 (centres undefined)	i	·	·	-3.8%	-1.9%

Compound activity: PubChem, National Center for Advancing Translational Sciences (NCATS)
